According to paper PMC7826789 (International Journal of Molecular Sciences, 2021):

Tests used:
Details in all cases: Compound Concentration (nM):1000
CDK3 = test system: CDK3
CDK4-cyclinD1 = test system: CDK4-cyclinD1
CDK4-cyclinD3 = test system: CDK4-cyclinD3
CDK4 = test system: CDK4
CDK5 = test system: CDK5
CDK7 = test system: CDK7
CDK8 = test system: CDK8
CDK9 = test system: CDK9
CDKL1 = test system: CDKL1
CDKL2 = test system: CDKL2
CDKL3 = test system: CDKL3
CDKL5 = test system: CDKL5
CHEK1 = test system: CHEK1
CHEK2 = test system: CHEK2
CIT = test system: CIT
CLK1 = test system: CLK1
CLK2 = test system: CLK2
CLK3 = test system: CLK3
CLK4 = test system: CLK4
CSF1R-autoinhibited = test system: CSF1R-autoinhibited
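Note: KINOMEscan scanMAX binding as percent activity remaining versus control; lower means stronger binding.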

SMILES | Percent Control (CDK3) | Percent Control (CDK4-cyclinD1) | Percent Control (CDK4-cyclinD3) | Percent Control (CDK4) | Percent Control (CDK5) | Percent Control (CDK7) | Percent Control (CDK8) | Percent Control (CDK9) | Percent Control (CDKL1) | Percent Control (CDKL2) | Percent Control (CDKL3) | Percent Control (CDKL5) | Percent Control (CHEK1) | Percent Control (CHEK2) | Percent Control (CIT) | Percent Control (CLK1) | Percent Control (CLK2) | Percent Control (CLK3) | Percent Control (CLK4) | Percent Control (CSF1R-autoinhibited)
COc1ccc2cc(-c3c(-c4ccncc4)nc(-c4ccc(S(C)(=O)=O)cc4C)n3C)ccc2c1 [SB-633825] | 100% | 68% | 90% | 91% | 95% | 85% | 78% | 74% | 87% | 100% | 86% | 82% | 88% | 100% | 100% | 96% | 87% | 97% | 62% | 66%
CN(C)CCNC(=O)Nc1ccc(N(C)c2ccnc(Nc3ccc(CS(C)(=O)=O)cc3)n2)cc1.Cl [GW830900A] | 100% | 81% | 100% | 97% | 85% | 65% | 75% | 98% | 88% | 28% | 100% | 100% | 100% | 93% | 100% | 85% | 94% | 99% | 100% | 41%
Cl.O=S1CCN(Cc2ccc(-c3ccc4ncnc(Nc5ccc(OCc6ccccc6)c(F)c5)c4c3)o2)CC1 [GW576924A] | 100% | 100% | 100% | 100% | 100% | 100% | 86% | 100% | 100% | 100% | 100% | 60% | 100% | 99% | 100% | 100% | 100% | 100% | 100% | 100%
CCn1c(-c2nonc2N)nc2c(C#CC(C)(C)O)nc(OCCNC)cc21.Cl [GSK949675] | 100% | 100% | 92% | 100% | 85% | 88% | 100% | 100% | 90% | 100% | 100% | 100% | 100% | 86% | 44% | 100% | 87% | 100% | 90% | 100%
Cl.c1ccc(Cc2nc3ccc(Nc4ncnc5ccccc45)cc3[nH]2)cc1 [GR269666A] | 100% | 93% | 100% | 93% | 100% | 100% | 88% | 100% | 100% | 100% | 100% | 59% | 100% | 94% | 100% | 91% | 93% | 100% | 100% | 100%
CC(C)COC(=O)c1ccc2c(c1)/C(=C/Nc1ccc(S(N)(=O)=O)cc1)C(=O)N2 [GW416981X] | 42% | 3.8% | 13% | 91% | 36% | 3.7% | 86% | 100% | 52% | 24% | 64% | 5.1% | 100% | 42% | 86% | 18% | 2.3% | 98% | 41% | 95%
O=C1Nc2ccc(C(=O)c3ccco3)cc2C1=Cc1cc(Cl)c(O)c(Cl)c1 [GW406108X] | 100% | 78% | 94% | 94% | 89% | 76% | 80% | 100% | 88% | 100% | 100% | 100% | 100% | 42% | 89% | 3.3% | 0.1% | 6.2% | 12% | 61%
COc1cccc(-c2c[nH]c3c(N/N=C/c4ccncc4)ncnc23)c1 [GW814408X] | 67% | 26% | 25% | 100% | 82% | 2.2% | 100% | 65% | 15% | 26% | 8% | 4.2% | 100% | 86% | 54% | 30% | 44% | 80% | 30% | 74%
Cl.O=C(Nc1ccc(Oc2ccc3[nH]c(NC(=O)c4ccco4)nc3c2)cc1)Nc1cc(C(F)(F)F)ccc1F [GW683134A] | 100% | 100% | 100% | 100% | 100% | 12% | 100% | 100% | 77% | 6.5% | 100% | 100% | 88% | 97% | 0.4% | 47% | 89% | 100% | 44% | 79%
CC1=C(C(=O)Nc2ccc3[nH]ncc3c2)C(c2ccc3ccccc3c2)CC(=O)N1 (stereo not drawn) [GSK270822A] | 99% | 63% | 94% | 94% | 100% | 88% | 71% | 100% | 91% | 93% | 72% | 100% | 92% | 100% | 99% | 95% | 80% | 91% | 70% | 54%
Cc1cc(O)cc(C)c1/C=C/c1cncc(C(N)=O)c1 [GW435821X] | 100% | 97% | 100% | 100% | 100% | 100% | 72% | 100% | 100% | 100% | 100% | 100% | 100% | 99% | 98% | 89% | 100% | 100% | 74% | 87%
COc1ccc(COc2ccc(Cc3cnc(N)nc3N)cc2OC)cc1 [GW632580X] | 100% | 99% | 93% | 94% | 93% | 100% | 100% | 100% | 82% | 100% | 90% | 84% | 91% | 100% | 80% | 100% | 91% | 100% | 100% | 
NS(=O)(=O)c1ccc(N/N=C2\C(=O)Nc3ccc(Cl)cc32)cc1 [GW280670X] | 100% | 77% | 100% | 100% | 100% | 100% | 100% | 100% | 96% | 78% | 100% | 100% | 100% | 100% | 100% | 100% | 100% | 100% | 96% | 60%
CN1CCN(C(=O)c2ccc(NC(=O)Nc3ccc(N(C)c4ccnc(Nc5ccc(CS(C)(=O)=O)cc5)n4)cc3)cc2)CC1.Cl [GW830263A] | 100% | 77% | 89% | 83% | 91% | 61% | 85% | 69% | 73% | 1.7% | 72% | 100% | 100% | 68% | 79% | 84% | 54% | 95% | 100% | 8.8%
C/C(Nc1ccc(S(N)(=O)=O)cc1)=C1/C(=O)Nc2ccccc21 [GW335962X] | 100% | 29% | 64% | 100% | 100% | 74% | 78% | 100% | 85% | 82% | 94% | 100% | 93% | 51% | 86% | 98% | 78% | 98% | 100% | 40%
CCS(=O)(=O)c1ccc(OC)c(Nc2ncc(-c3cccc(F)c3)o2)c1 [GW621970X] | 100% | 99% | 100% | 100% | 100% | 85% | 100% | 100% | 100% | 100% | 100% | 60% | 100% | 100% | 100% | 19% | 12% | 75% | 23% | 6.2%
COC(=O)Nc1nc2ccc(Oc3ccc(NC(=O)Nc4cc(C(F)(F)F)ccc4F)cc3)cc2s1.Cl [GW693917A] | 100% | 96% | 90% | 100% | 100% | 9.3% | 20% | 86% | 73% | 0% | 15% | 38% | 95% | 76% | 1.8% | 42% | 100% | 82% | 100% | 86%
NS(=O)(=O)c1ccc(Nc2ncc(-c3ccccc3)o2)cc1 [GW572399X] | 100% | 60% | 88% | 95% | 100% | 21% | 93% | 100% | 80% | 65% | 100% | 100% | 100% | 100% | 100% | 100% | 100% | 100% | 100% | 58%
COc1cc(N2CCN(C(C)C)CC2)ccc1Nc1nc(Nc2ccc(F)cc2C(=O)NC[C@@H](O)CO)c2cc[nH]c2n1 [GSK1392956A] | 100% | 85% | 100% | 89% | 100% | 93% | 100% | 100% | 100% | 100% | 100% | 43% | 94% | 0.2% | 80% | 1.6% | 2.6% | 77% | 7.5% | 100%
COc1cc(C)c(N(C)C(=O)CN(C)C)cc1Nc1nc(Nc2cccc(F)c2C(N)=O)c2cc[nH]c2n1 [GSK2219385] | 92% | 89% | 100% | 90% | 100% | 73% | 100% | 100% | 79% | 100% | 100% | 44% | 92% | 69% | 100% | 54% | 58% | 91% | 67% | 100%
